# Screening results: PubChem BioAssay, National Center for Advancing Translational Sciences (NCATS)
# A selection: hits, their analogues and other compounds. The true share with any hit is near 1.3%.
# EPAC2 antag: blocks human EPAC2 exchange factor; Q8WZA2; EPAC2 GEF exchange of Rap1B-BODIPY-GDP, fluorescence; Potency, µM (top dose mostly 114 µM), inactives show top-dose activity, negative = inhibition, usual class: inhibitors; 360,000 tested, 0.18% active; AID 720708; note: % is set by controls: 0 for no effect and ±100 for the full control effect; nearly all actives have a fitted effect of over 45% in size
# BRCA1 expr act: activators of BRCA1 expression; MCF7-BRCA1-FFLuc reporter, luminescence, 48 h; response scale: scaled: vehicle 0%, 10 µM genistein 100%; Potency, µM (series often up to 46.1 µM), inactives show at the top dose activation, most hits filed as activators; 380,000 tested, 1.1% active; AID 624202; note: nearly all actives have a fitted effect of over 80% in size
#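 Cells: MCF7-BRCA1-FFLuc, 2000/well. Exposure: 48 h, 37 °C, 5% CO2. Read: luminescence, 15 min post-substrate. Controls: genistein 10 microM (maximal activation), DMSO (neutral).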
# EPAC2 agonist: EPAC2 (human) agonism. EPAC2 activation, biochemical qHTS; response scale: 100% = 6.5 mM cAMP response. AID 720711. Potency, µM (titrated, usually from 154 µM), without a hit: at the highest dose activation, hits mostly activators. 360,000 tested, 0.079% active. Q8WZA2; note: nearly all actives have a fitted effect of over 50% in size
#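 Compounds were added across a concentration range to EPAC2 (100 nM), RAP1B-BODIPY-GDP (250 nM) and GDP (50 uM). After 5 min at room temperature, fluorescence was recorded at 5-min intervals for 30 min.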
# EPAC1 antag: blocks human EPAC1 exchange factor; O95398; EPAC1 GEF assay, Rap1b-BODIPY-GDP exchange fluorescence; Potency, µM (highest dose often 115 µM), for inactives: at the top dose activity change, negative = inhibition, actives largely listed as inhibitors; 360,000 tested, 0.14% active; AID 720709;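 note: plate controls were vehicle for no effect and positive control for full effect; nearly all actives have a fitted effect of over 50% in size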
# Target sequence (O95398 whole entry, looked up): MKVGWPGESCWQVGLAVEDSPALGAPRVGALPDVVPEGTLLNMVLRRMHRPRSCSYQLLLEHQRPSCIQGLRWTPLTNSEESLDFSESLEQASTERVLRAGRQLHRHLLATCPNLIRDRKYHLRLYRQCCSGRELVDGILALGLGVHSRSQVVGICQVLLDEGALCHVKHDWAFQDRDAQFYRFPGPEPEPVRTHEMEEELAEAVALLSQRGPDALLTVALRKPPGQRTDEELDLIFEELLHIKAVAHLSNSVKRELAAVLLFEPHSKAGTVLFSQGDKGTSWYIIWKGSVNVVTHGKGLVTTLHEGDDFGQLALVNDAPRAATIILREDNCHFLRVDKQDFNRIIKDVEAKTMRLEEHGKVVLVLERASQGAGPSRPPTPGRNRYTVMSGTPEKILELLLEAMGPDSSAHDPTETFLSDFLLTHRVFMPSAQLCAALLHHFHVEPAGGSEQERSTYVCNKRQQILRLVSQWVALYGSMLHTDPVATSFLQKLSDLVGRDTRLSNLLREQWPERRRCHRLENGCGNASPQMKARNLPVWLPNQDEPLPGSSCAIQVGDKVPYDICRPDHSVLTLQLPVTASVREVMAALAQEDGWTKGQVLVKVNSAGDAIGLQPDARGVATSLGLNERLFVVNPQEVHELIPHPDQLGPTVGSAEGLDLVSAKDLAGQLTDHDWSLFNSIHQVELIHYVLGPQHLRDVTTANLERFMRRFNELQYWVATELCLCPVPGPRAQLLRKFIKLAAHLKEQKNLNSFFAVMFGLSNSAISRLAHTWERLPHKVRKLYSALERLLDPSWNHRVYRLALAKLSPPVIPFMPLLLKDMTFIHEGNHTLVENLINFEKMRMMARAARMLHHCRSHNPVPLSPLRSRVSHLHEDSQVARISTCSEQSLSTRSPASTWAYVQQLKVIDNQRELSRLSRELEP
# EPAC1 agonist: activates human EPAC1 exchange factor. O95398. EPAC1 agonist qHTS, biochemical assay; response scale: 100% = response to 6.5 mM cAMP. Potency, µM (highest dose often 154 µM), inactives show at the highest dose activation, usual class: activators. 360,000 tested, 0.073% active. AID 720707; note: nearly all actives have a fitted effect of over 60% in size
#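 Nucleotide exchange by EPAC1 (100 nM) on Rap1B–BODIPY-GDP (250 nM) in the presence of 50 uM GDP is tracked fluorescently at 480/540 nm over 30 min. Signals are normalized to a 6.5 mM cAMP control.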
# RGS4 inhibitor: human RGS4 inhibition. P49798. Transcreener GDP fluorescence polarization, RGS4-accelerated GTP hydrolysis. Potency, µM (titrated, usually from 114 µM), for inactives: at the highest dose activity change, negative = inhibition, usual class: inhibitors. 390,000 tested, 0.039% active. AID 504845; note: % is set by controls: 0 for no effect and ±100 for the full control effect; nearly all actives have a fitted effect of over 75% in size
#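 MLSMR compounds (23 nl, pin-transferred) preincubated 10 min at room temperature with a 500nM (2x) first reagent, then RGS4 at 900nM (2x) plus Transcreener GDP mix added; fluorescence polarization (620/688 nm) read before and after 90 min at 30 °C.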
# The depositor's hits bear a star; ? = inconclusive; · = no result given; [ ] = another dose, or the depositor's remark. Calls come from the whole dose curve; as a rule, active = well fitted curve in the direction sought with a large enough effect; inconclusive = small, poorly fitted or top-dose-only effect, or another doubt; inactive = no such curve, though single readings can be large; an effect the other way counts as inactive or inconclusive. Potency is the fitted concentration of half-maximal effect.
SMILES,EPAC2 antag,BRCA1 expr act,EPAC2 agonist,EPAC1 antag,EPAC1 agonist,RGS4 inhibitor
Cc1ccc(-c2nn(-c3ccccc3)cc2C(=O)Nc2ccc(C(=O)O)cc2)cc1,10%,10µM*,3%,-9%,-7%,-19%
Cc1ccc(SCc2cn3cc(Cl)ccc3n2)cc1,-22%,10µM*,5%,-4%,4%,-17%
O=C(NCCCc1ccccc1)c1cccc(Br)c1,-16%,13µM*,17%,-2%,13%,20%
CCC1CCCCN1C(=O)CSc1nnc(-c2ccco2)o1 (configuration not stated),4%,3.2µM*,6%,-14%,6%,-29%
Cc1cc(C(=O)Cn2nc(C(=O)O)c3ccccc3c2=O)c(C)n1C1CC1,0%,20%,4%,-20%,2%,10%
CSc1cccc(NC(=O)c2sc3nc4n(c(=O)c3c2C)CCC4)c1,-9%,8.9µM*,8%,0%,6%,-2%
CCOC(=O)[C@H]1[C@H]2COc3ccc(C)cc3[C@@H]2N2C(=O)c3ccc(F)cc3NC(=O)[C@@]12C,-30%,-8%,10%,-13%,7%,-2%
CCOC(=O)CNC(=O)c1sc(NC(=O)c2cccc(F)c2)nc1C,-3%,8.9µM*,3%,-4%,3%,-17%
Cn1c(SCC(=O)Nc2nccs2)nnc1-c1ccncc1,4%,4%,-5%,?,5%,8%
Cc1ccc(F)c(NC(=O)/C(C#N)=C(\O)c2ccc(C(C)(C)C)cc2)c1,-23%[57.1 µM],8%,-35%,56µM*,-11%,1%
O=C(Nc1ccc(Cl)cn1)c1ccc(COc2ccccc2Br)o1,3%,11µM*,4%,9%,1%,-23%
CCCSc1nc2sc3c(c2c(=O)n1Cc1ccccc1)CC(C)(CC)OC3 (configuration not stated),·,·,·,·,·,-8%
S=C(NCc1ccncc1)NC1CCCC1,7%,-22%,15%,-22%,6%,9%
CCOc1cc(/C=N/NC(=O)c2ccc(-c3csc(Nc4ccc(C)cc4)n3)cc2)ccc1OCC(=O)O,-22%,31%,19%,40µM*,?,?
COc1ccc(CC(=O)N2CCc3ccccc32)cc1,2%,8.9µM*,11%,-8%,-1%,-4%
COC(=O)c1cc2c(-c3ccccc3)cc3ccccn3c-2c1C(=O)OC,-4%,-15%,11%,-7%,9%,2%
CC(=O)Nc1c(S(=O)(=O)c2ccccc2)c2nc3ccccc3nc2n1Cc1ccccc1,-1%,-8%,2%,-16%,-5%,4%
Cc1ccc(C(C(=O)NC2CCCCC2)N(CCC(C)C)C(=O)CNC(=O)c2ccco2)o1 (configuration not stated),4%,-4%,-28%,-11%,-13%,-19%
COc1ccc(Br)cc1Cn1nnc(C(=O)Nc2ccc(C)cc2C)c1N,·,-17%,·,·,·,-27%
CC(=O)Nc1cc(C(C)C)c(O)c(C(C)C)c1,-4%,6%,1%,0%,1%,4%
O=[N+]([O-])c1ccc(N/N=C/c2cccs2)nc1,11%,4µM*,7%,-5%,-3%,19%
CCOc1ccc2c(c1)c(=O)c(C(=O)c1ccc(C)cc1)cn2Cc1ccccc1OC,·,·,·,·,·,10%
CN(C)c1ccc(/C=N/n2cnn(Cc3ccccc3Cl)c2=S)cc1,-7%,-3%,10%,-14%,-8%,-33%
C/C(=N\NC(=O)c1c(Cl)cnn1C)c1ccc(NC(=O)c2ccc(Br)o2)cc1,-6%,10µM*,-2%,-18%,-7%,-33%
CCN1CCc2c(C#N)c(NCc3ccccc3)nc(N(CC)CC)c2C1,-11%,-48%,9%,-10%,2%,-9%[56.9 µM]
SMILES,EPAC2 antag,BRCA1 expr act,EPAC2 agonist,EPAC1 antag,EPAC1 agonist,RGS4 inhibitor
NC(=O)CNC1CC(=O)N(CCc2ccccc2)C1=O (configuration not stated),7%,0%,5%,19%,-1%,8%
COc1ccc(NC(=O)c2cnn(-c3ccccc3)c2C)cc1OC,0%,4µM*,17%,-7%,8%,0%
O=C(O)CCCN1C(=O)/C(=C/c2cn(-c3ccccc3)nc2-c2cccs2)SC1=S,83%,-84%,?,20%,56µM*,-53%
Cc1nc(C(=O)Nc2ccccc2)sc1C(=O)Nc1ccccc1,-8%,2.8µM*,-4%,-23%,7%,-31%
CC1CCCN(C(=O)COc2ccc3c(c2)OCO3)C1 (configuration not stated),-5%,0%,8%,4%,6%,12%
Oc1ccccc1-c1nnc(COc2ccc(Cl)cc2Cl)o1,0%,13µM*,6%,?,-1%,?
CN(CC(=O)Nc1ccc2c(c1)OCO2)S(=O)(=O)c1ccc2c(c1)CCC(=O)N2,15%,0%,2%,-2%,-2%,-1%
CSc1ccccc1OCc1cc(C(=O)NC2CCOC(C)(C)C2)no1 (configuration not stated),-3%,-11%,-7%,-1%,-2%,15%
CCC(=O)Nc1nnc(CCc2ccccc2)s1,2%,16%,6%,4%,-4%,30%
N#CCSc1nc2[nH]ncc2c(=O)n1-c1ccccc1Br,14%,-9%,0%,24%,1%,-4%
COc1ccccc1NC(=O)CSc1nnc(-c2ccoc2C)o1,-2%,7.9µM*,-9%,-21%,-13%,-8%
COC(=O)c1c(-c2cccnc2)csc1NC(=O)c1ccc2c(c1)OCO2,0%,2.2µM*,4%,-14%,-10%,-35%
